Shown are actives, neighbours in structure and some others; about 7.6% of the full set was active somewhere.
KCNH2 WT inh: inhibitors of human wildtype KCNH2 potassium channel | Q12809 | U2OS, BacMam KCNH2, thallium flux FluxOr; hits give low values | activity change, % at 1.84 µM | 340,000 compounds, 0.37% hits | AID 720551;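 active = maximum activity change below -70%; inconclusive = maximum activity change between -70% and -50%; inactive = maximum activity change above -50%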
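U2OS cells transduced with wild-type KCNH2 virus are loaded with FluxOr dye for 45 min, and thallium flux is measured in kinetic reads before and after stimulation buffer. Rate constants are normalized to DMSO controls.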
KCNH2 3.1 inh: blocks the human KCNH2 3.1 channel isoform; 340,000 compounds, 0.95% hits; U2OS KCNH2 3.1, thallium flux FluxOr; hits give low values; activity change, % (tested at about 1.8 µM); AID 720553;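 active = maximum activity change below -70%; inconclusive = maximum activity change from -70% to -50%; inactive = maximum activity change above -50%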;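 note: thallium influx rate constant from kinetic fluorescence after stimulation buffer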
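Kinetic fluorescence (2 min after stimulation buffer) measures Tl+ influx through KCNH2 3.1 expressed by viral transduction in U2OS cells; the rate constant is normalized against DMSO controls serving as positive and negative references.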
KB-V1 MDR tox: kills drug-selected multidrug resistant KB-V1 cells; KB-V1 MDR cells viability, CellTiter-Glo, 72 h; Potency, µM (highest dose often 46.1 µM), hits mostly cytotoxic; 400,000 compounds, 3.4% hits; AID 1347076; note: nearly all actives have a fitted effect of over 60% in size
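Cytotoxicity toward P-gp-expressing KB-V1 cells was determined as loss of CellTiter-Glo luminescence after 72 h at 37 degrees C. Compounds were tested in quantitative HTS format across a concentration range, with curves fitted to normalized data.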
SW480 rerep: induces DNA re-replication in SW480 colon adenocarcinoma cells. Potency, µM (doses to about 46.1 µM), usual class: activators. SW480 DNA re-replication, Hoechst DNA content imaging, 48 h. 340,000 compounds, 1.8% hits; note: nearly all actives have a fitted effect of over 55% in size
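Compounds, transferred as 23 nL by pin tool, were incubated with cells for 48 hr; DNA content per nucleus was then quantified by Hoechst staining and fluorescence plate imaging.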
KB-3-1 cytotox: kills parental KB-3-1 adenocarcinoma cells. Potency, µM (highest dose often 46.1 µM), hits mostly cytotoxic. KB-3-1 viability, CellTiter-Glo ATP luminescence, 72 h. 400,000 compounds, 1.4% hits; note: nearly all actives have a fitted effect of over 60% in size
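Parental KB-3-1 adenocarcinoma cells in phenol-red-free DMEM with 10% FBS were pin-treated with compounds at several concentrations, incubated 72 h at 37 °C, and viability read by CellTiter-Glo luminescence; concentration-effect curves were fitted after normalization.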
MCF10A rereplic: DNA re-replication induction in MCF 10a cells; 350,000 compounds, 2.9% hits; MCF 10A DNA re-replication, Hoechst nuclear intensity, 48 h; AID 624296; Potency, µM (doses to about 46.1 µM), hits mostly activators; note: nearly all actives have a fitted effect of over 50% in size
Large screens that a line does not name were inactive. Unless noted, calls come from the whole dose curve; as a rule, active = well fitted curve in the direction sought with a large enough effect; inconclusive = small, poorly fitted or top-dose-only effect, or another doubt; inactive = no such curve, though single readings can be large; an effect the other way counts as inactive or inconclusive.

O=C(Nc1ccc(Cl)c(C(F)(F)F)c1)c1cc2nc(-c3ccc4c(c3)OCO4)cc(C(F)(F)F)n2n1	none (no result: KCNH2 WT inh, KCNH2 3.1 inh, SW480 rerep, MCF10A rereplic)
OC(c1cccc(Cl)c1)c1ncc(-c2ccc(C(F)(F)F)cc2)[nH]1 (configuration not stated)	none (no result: KCNH2 WT inh, KCNH2 3.1 inh, SW480 rerep, MCF10A rereplic)
CN(C(=S)NC(=O)c1ccccc1Br)C1CCCCC1	KB-V1 MDR tox inconclusive, SW480 rerep 5.8µM
Cc1c(C(C)C)c(=O)n(-c2ccc(S(=O)(=O)NCc3ccccc3)cc2)n1C	KB-V1 MDR tox 2.6µM, KB-3-1 cytotox inconclusive
Cc1ccc2oc(-c3cccc(NC(=S)NC(=O)/C=C/c4ccco4)c3)nc2c1	KB-V1 MDR tox inconclusive, SW480 rerep inconclusive, KB-3-1 cytotox inconclusive, MCF10A rereplic 9.2µM
CCN1CCN(c2nc(C)c3c(n2)CC(C)CC3=O)CC1 (configuration not stated)	none
O=C(Nc1nc(-c2ccccc2)cs1)C1CCCN(S(=O)(=O)c2cccc([N+](=O)[O-])c2)C1 (configuration not stated)	none
O=C(CSc1nc(=O)n2cc(Cl)ccc2n1)Nc1cccc2ccccc12	KB-V1 MDR tox 26µM, KB-3-1 cytotox inconclusive
CCCCC(CC)Cn1c(N)c(C#N)c2nc3ccccc3nc21 (configuration not stated)	SW480 rerep 9.2µM
CN(c1ccccc1)S(=O)(=O)c1cccc(C(=O)NC2CCCCC2)c1	KB-V1 MDR tox 14.6µM, MCF10A rereplic inconclusive
Cc1ccccc1Sc1ncnc2onc(C)c12	KB-3-1 cytotox inconclusive, MCF10A rereplic inconclusive
COc1ccc(C(CNCC(O)COc2c(C)ccc(C)c2C)N(C)C)cc1 (configuration not stated)	KB-3-1 cytotox inconclusive
COc1ccc(Sc2nnc(Cc3ccccc3)c3ccccc23)cc1	KB-V1 MDR tox inconclusive, SW480 rerep inconclusive, MCF10A rereplic 9.2µM
COc1ccc(CN2CCSCC2)c(C)c1C	none
COc1cccc2sc(Nc3nnc(-c4cccs4)o3)nc12	KB-V1 MDR tox inconclusive, KB-3-1 cytotox inconclusive, MCF10A rereplic 23µM
CCNC(=S)NNC(=O)c1cc(-c2cccc(OCC)c2)nc2ccccc12	none
N#Cc1ccc(C(=O)NC(=S)N2CCOCC2)cc1	none
COc1cccc2[nH]c3c(=O)[nH]cnc3c12	KB-V1 MDR tox inconclusive
COc1ccc(COC(=O)c2ccc(S(=O)(=O)N3CCC(C)CC3)cc2)cc1	KB-3-1 cytotox inconclusive, MCF10A rereplic 16µM
Cn1nc(C(F)(F)F)c(C(=O)Nc2ccc(F)cc2F)c1Cl	none
CC1CCCN(Cc2c(O)ccc3c(=O)c(-c4nc5ccccc5s4)c(N)oc23)C1 (configuration not stated)	KB-V1 MDR tox inconclusive, SW480 rerep inconclusive, KB-3-1 cytotox inconclusive, MCF10A rereplic 21µM
COC(=O)c1sc(NC(=O)c2cc(-c3ccccc3)nc3ccccc23)c(C#N)c1C	KB-V1 MDR tox 1.6µM, KB-3-1 cytotox 1.5µM, MCF10A rereplic inconclusive
O=C(C/C=N/OCc1c(Cl)cccc1Cl)c1ccc(Cl)cc1	MCF10A rereplic 23.1µM
COc1ccccc1NS(=O)(=O)c1cccc(NC(=O)c2ccc3ccccc3n2)c1	KB-V1 MDR tox 2.6µM, KB-3-1 cytotox inconclusive
COc1ccc2nc3oc(C(=O)N4CCN(c5cc(C)ccc5C)CC4)cc3cc2c1	none (no result: KCNH2 WT inh, KCNH2 3.1 inh, SW480 rerep, MCF10A rereplic)
CCOC(=O)Nc1sc2nc(C)cc(C)c2c1-n1cccc1	KB-V1 MDR tox 18.4µM, KB-3-1 cytotox inconclusive
O=C1CN(C(=O)c2cccc(Br)c2)c2ccccc2N1	KB-V1 MDR tox 10.3µM, SW480 rerep inconclusive, KB-3-1 cytotox 5.8µM, MCF10A rereplic 23.1µM
CSc1cccc(NC(=O)CCCOc2ccc(Cl)cc2Cl)c1	none
Cc1ccccc1NC(=O)c1cc(C(=O)c2cc(Cl)ccc2O)cn(-c2ccccc2C)c1=O	KB-V1 MDR tox 9.2µM (no result: SW480 rerep)
O=C(NC(=S)N1CCOCC1)c1ccc([N+](=O)[O-])cc1	SW480 rerep 0.651µM
